Active and inactive are the calls of the source. Rule for the calls: active = hit-call score of the fitted dose curve at least 0.9, where 1 is the maximum; inactive = score below 0.9.
Assay: ATG_FoxO_CIS: Attagene CIS-FACTORIAL HepG2 Assay for human Forkhead box O (FoxO) (AID 2282943)
Conditions: HepG2 Attagene cis-reporter, FoxO element, mRNA; actives raise or lower the signal
Method in brief: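 HepG2 cells transiently transfected with cis-promoter-driven multiple reporter transcription units; 24 h after chemical dosing, reporter mRNA quantified by RT-PCR, fluorescent primer extension, HpaI digestion and capillary electrophoresis. Bidirectional fitting versus DMSO baseline.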

outcome, inactive:
Cc1[nH]cnc1C[C@H]1CCc2c(C)c3ccccc3n2C1=O
CC(C)CCCCCCCOC(=O)CCCCC(=O)OCCCCCCCC(C)C
CN(C)c1ccc(Cc2ccc(N(C)C)cc2)cc1
CC(C)=CCCC(C)=CC=O
COC(=O)c1ccccc1O
O=C1CCC(N2C(=O)c3ccccc3C2=O)C(=O)N1 (centres undefined)
CC(C)CC(C)(O)C#CC(C)(O)CC(C)C (centres undefined)
CCC(C)(C)C(=O)O[C@H]1C[C@@H](C)C=C2C=C[C@H](C)[C@H](CC[C@@H]3C[C@@H](O)CC(=O)O3)[C@H]21
CC(C)(O)c1coc(S(=O)(=O)NC(=O)Nc2c3c(cc4c2CCC4)CCC3)c1
O=C(OC[C@H]1O[C@@H](OC(=O)c2cc(O)c(O)c(OC(=O)c3cc(O)c(O)c(O)c3)c2)[C@H](OC(=O)c2cc(O)c(O)c(OC(=O)c3cc(O)c(O)c(O)c3)c2)[C@@H](OC(=O)c2cc(O)c(O)c(OC(=O)c3cc(O)c(O)c(O)c3)c2)[C@@H]1OC(=O)c1cc(O)c(O)c(OC(=O)c2cc(O)c(O)c(O)c2)c1)c1cc(O)c(O)c(OC(=O)c2cc(O)c(O)c(O)c2)c1
Cn1cnc([N+](=O)[O-])c1Sc1ncnc2nc[nH]c12
O=C(O)CC(O)C(=O)O (centres undefined)
CC[C@H](C)C(=O)O[C@H]1C[C@@H](C)C=C2C=C[C@H](C)[C@H](CC[C@@H]3C[C@@H](O)CC(=O)O3)[C@H]21
COCCOc1cc2cc(C(=O)NC3CCN(C(C)C)CC3)n(CC(=O)Nc3ccc(Cl)cn3)c2cn1
CC(C)=CCC/C(C)=C/CO
CCOC(=O)CC(CC(=O)OCC)(OC(C)=O)C(=O)OCC
Cc1ccc(C)c(O)c1
CC[C@H]1OC(=O)[C@H](C)[C@@H](O[C@H]2C[C@@](C)(OC)[C@@H](O)[C@H](C)O2)[C@H](C)[C@@H](O[C@@H]2O[C@H](C)C[C@H](N(C)C)[C@H]2O)[C@](C)(O)C[C@@H](C)C(=O)[C@H](C)[C@@H](O)[C@]1(C)O
CC(C)CCO
CC(C)CCCCCCOC(=O)c1ccc(C(=O)OCCCCCCC(C)C)c(C(=O)OCCCCCCC(C)C)c1
Cc1c(-c2cccnc2)c2ccccc2n1CCCCC(=O)O
CCCCC(CC)COC(=O)c1ccc(C(=O)OCC(CC)CCCC)cc1 (centres undefined)
CCCCCCCCO
O=C(O)CCN(C1(C(=O)NO)CCCC1)S(=O)(=O)c1ccc(Oc2ccc(F)cc2)cc1
COc1cccc(-c2ccc(/C=C\CN3CCCCCC3)cc2Cl)c1
CC(C)=CCC/C(C)=C\CO

AC50, active:
O=P(OC(CCl)CCl)(OC(CCl)CCl)OC(CCl)CCl 169 µM
O=c1n(CC2CO2)c(=O)n(CC2CO2)c(=O)n1CC1CO1 (centres undefined) 31.7 µM
CCCCCCCCCCCCCCCO 175 µM

Reference: PubChem BioAssay (EPA / NIEHS)
